# TIM10 inh – growth inhibitors of TIM10 yeast strain; S. cerevisiae TIM10 strain growth, BacTiter-Glo luminescence, 24 h; inhibition, % at 10 µM; actives 1.4% (n = 330,000);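 active = inhibition of 40% or more at the single tested concentration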;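 also: wild-type TIM10 isogenic control strain grown at permissive 25 °C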
# tim23-1 inh – tim23-1 yeast growth inhibition; S. cerevisiae tim23-1 growth, BacTiter-Glo luminescence, 24 h; inhibition, % at 20 µM; actives 1.3% (n = 330,000);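 active = growth inhibition of the mutant yeast at or above 50%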;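 also: temperature-sensitive mutant grown at 25 °C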
# PfHsp90 set2 – reduces growth (ATP signal) of yeast expressing P. falciparum Hsp90 | AID 504621 | actives 0.32% (n = 310,000) | inhibition, % at 9.4 µM | S. cerevisiae expressing PfHsp90, BacTiter-Glo ATP, 48 h; yeast lacking PDR1 and PDR3 efflux regulators;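 active = every replicate shows inhibition above about 80%, whatever the replicate mean, limit read from the data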
# tim10-1 inh – growth inhibitors of tim10-1 mutant yeast | S. cerevisiae tim10-1 ts strain growth, BacTiter-Glo, 24 h | inhibition, % at 20 µM | actives 2.2% (n = 330,000);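 active = inhibition of at least 40%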;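 also: mutant grown at 25 °C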
# NALP3 yeast inh – blocks the NALP3 inflammasome reconstituted in yeast; Yeast reconstituted NLRP3/ASC/caspase-1, beta-gal luminescence, 24 h; inhibition, % at 10 µM; actives 0.39% (n = 330,000); AID 2825;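 active = inhibition of 50% or more; inactive = inhibition below 50%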
# SKKanGAS inh – blocks kanamycin growth of S. pyogenes SKKanGAS strain | BacTiter-Glo, 6 h | inhibition, % at 7.5 µM | actives 1.3% (n = 300,000);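 active = mean replicate score, as percent of positive control median, at least 50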;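 also: strain carries kanamycin resistance gene driven by streptokinase promoter and grows in 40 µg/ml kanamycin; loss of luminescence reflects streptokinase promoter inhibition or plain growth inhibition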
# tim10-1 conf – tim10-1 yeast growth inhibition, confirmed; inhibition, % at 20 µM; actives 56% (n = 7,400); shares compounds with tim10-1 inh; S. cerevisiae tim10-1 ts strain growth, BacTiter-Glo, 24 h;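 active = inhibition of yeast growth at or above a set limit in either of two repeat tests at 20 µM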;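 also: tim10-1 mutant grown at permissive 25 °C to find synthetic lethal compounds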
# Numbers stand for hits; . = inactive; / = not tested or not shown. An excerpt weighted towards active compounds, which were near 4.5% of everything screened.
SMILES,TIM10 inh,tim23-1 inh,PfHsp90 set2,tim10-1 inh,NALP3 yeast inh,SKKanGAS inh,tim10-1 conf
COc1ccccc1/C(C)=N/NC(=S)NCc1ccccc1,.,.,.,47,.,.,.
CC1=C(C(=O)N2CCc3ccccc32)C2(CCC(C)CC2)OC1=O (centres undefined),.,.,.,48,.,/,33
COc1cc(C2C=C(Nc3ccccc3)C(=O)N2c2ccccc2)ccc1O (centres undefined),.,.,.,42,.,.,.
CCCCn1c(O)c(/C=C2\C=NN=C2c2ccccc2)sc1=S,.,.,.,.,.,.,/
CCOc1ccc(Cl)cc1S(=O)(=O)N1CCN(c2ccc(C)c(C)c2)CC1,.,.,.,.,.,.,/
CCc1ccc2nc3nc(C)cc(C)c3c(N)c2c1,.,.,.,47,.,.,41
Cc1ccc(C)c(CSc2nnc([C@@H](N)C(C)C)o2)c1,.,.,/,44.6,.,.,49.1
Cc1cc(NC(=O)CSCC(=O)Nc2nc3c(C)cccc3s2)no1,.,.,.,.,.,.,/
CCOc1ccc(C(=O)Nc2cnn(Cc3ccc(Cl)c(Cl)c3)c2)cc1,.,.,.,41,.,.,35
O=C(O)c1cc([N+](=O)[O-])ccc1Oc1ccccc1,/,/,.,/,/,/,/
C[C@H]1COC(=O)[C@H](CC(=O)OC(C)(C)C)C/C=C\C[C@@H](CC(=O)NCCO)C(=O)N1,.,.,.,.,.,/,/
Cc1cc(C)c2sc(NC(=O)c3ccc([N+](=O)[O-])o3)nc2c1,.,.,.,56.5,.,.,54.5
CCOC(=O)c1c(NC(=O)CCN2CCOCC2)sc2c1CC(C)(C)OC2,.,.,.,42,.,.,.
CC(Sc1nc2ccccc2c(=O)n1CC1CCCO1)C(=O)N(C)c1ccccc1 (centres undefined),.,.,/,.,.,/,/
CN(C(=S)Oc1ccc(C(=O)Nc2ccccc2)cc1)c1ccccc1,.,.,.,51.4,.,.,.
C=C(C)Cn1c(=O)c2c(nc3n2CC(C)CN3Cc2ccccc2)n(C)c1=O (centres undefined),.,.,.,.,.,.,/
CCCC[C@@H]1CNCCN1CCc1cc(C(F)(F)F)cc(C(F)(F)F)c1,.,.,.,.,.,.,/
CCOc1ccc2nc(NCCCNS(=O)(=O)c3ccccc3)c(C#N)cc2c1,.,.,.,42,.,.,.
COc1ccc(NC(=S)c2ccc3ccccc3n2)cc1,.,.,.,56,.,.,.
CCC(C)[C@H](N)c1nnc(SCC(=O)Nc2ccc(C)cc2C)o1 (some centres undefined),.,.,.,.,.,.,/
CC(=O)NS(=O)(=O)c1ccc(Nc2ccc([N+](=O)[O-])c3nonc23)cc1,.,.,.,.,.,.,/
O=C(COc1ccc(Cl)cc1Cl)N/N=C/c1ccc[nH]1,.,.,.,44,.,.,.
COc1ccc(CCC(=O)OCC(=O)Nc2ccccc2)cc1,.,.,.,.,.,.,/
Cc1onc(-c2cccc(Cl)c2Cl)c1C(=O)O/N=C(\N)c1ccc([N+](=O)[O-])o1,.,.,.,44.1,.,.,.
COC(=O)[C@@]12CCCN1[C@H](c1ccc(-c3ccc4c(c3)OCO4)cc1)[C@H]1C(=O)N(C)C(=O)[C@H]12,.,.,.,.,.,/,/
SMILES,TIM10 inh,tim23-1 inh,PfHsp90 set2,tim10-1 inh,NALP3 yeast inh,SKKanGAS inh,tim10-1 conf
N#CC(CCc1ccc([N+](=O)[O-])cc1)(CCc1ccc([N+](=O)[O-])cc1)C(N)=O,/,/,.,/,/,/,/
Clc1cccc(Cl)c1/C=C/c1ccn[nH]1,.,.,.,55,.,.,40
CSc1ccc(/C=N/NC(=O)CN2CCN(Cc3ccccc3)CC2)cc1,.,.,.,.,.,.,/
C/C(=N\OC(=O)c1c(-c2ccccc2Cl)noc1C)c1ccncc1,.,.,/,.,.,.,/
CC(C)Nc1nc(Cl)nc(NCCOc2ccccc2)n1,.,.,.,40,.,.,.
COc1ccc(C2=NN(C(C)=O)CC2c2cccc([N+](=O)[O-])c2)cc1 (centres undefined),.,.,.,43,.,.,.
CC1CCN(C(=O)CCc2ccc(Oc3cc([N+](=O)[O-])cc([N+](=O)[O-])c3)cc2)CC1,.,.,.,51,.,.,41
S=C(NCCC(c1ccccc1)c1ccccc1)Nc1cccc(Cl)c1,.,.,.,40,.,102,.
O=S(=O)(NCCSc1ccccc1)c1ccc2c(c1)OCCO2,.,.,.,40.8,.,.,.
COc1ccc(/C=C\C(=O)O[C@@H]2C(O)C(O[C@@H]3OC(C)[C@H](O[C@@H]4OCC(O[C@H]5O[C@H](CO)[C@@H](O)C(O)C5O)C(O)C4O)C(O)C3O)[C@H](OC(=O)[C@]34CCC(C)(C)C[C@@H]3C3=CCC5[C@@]6(C)CC(O)C(O[C@@H]7OC(CO)C(O)[C@H](O)[C@H]7O)[C@@](C)(C(=O)O)C6CC[C@@]5(C)[C@]3(CO)CC4)O[C@H]2C)cc1 (some centres undefined),.,.,107.8,47.8,.,/,38.5
Cn1cc(C(=O)c2ccccc2C(=O)O)cc1C(=O)C(Cl)(Cl)Cl,.,.,.,.,.,.,/
Cn1c(=O)n(C)c2cc(N3CCCCC3)c(NC(=O)c3cccc(Cl)c3)cc21,.,.,.,42.0,.,.,.
O=C(/C=C/c1ccc2c(c1)OCO2)c1ccco1,.,.,.,.,.,.,/
Cc1cccc(-n2cnc3c(sc4nc(N5CCOCC5)c5c(c43)CCCC5)c2=O)c1,.,.,.,.,.,.,/
C=CCOCCN1C(=O)C2C(c3ccccc3)C=CC(c3ccccc3)C2C1=O (centres undefined),.,.,.,41,.,.,.
CC12CCC(=O)N1C(C(=O)NNC(=O)c1ccc(Br)cc1)CS2 (centres undefined),.,.,.,.,.,/,/
CCOC(=O)c1ccc(S(=O)(=O)N2CCN(CC(=O)NC(=O)NC3CCCCC3)CC2)cc1,.,.,.,44,.,.,.
Cc1ccccc1COc1ccc(-c2nnn(CC(=O)O)n2)cc1,.,.,.,.,.,.,/
COc1ccc(-c2ccc(SCC(=O)Nc3nnc(C)s3)nn2)cc1,.,.,.,.,.,.,/
CCn1cc(Br)c(C(=O)Nc2ccc(C(=O)OC(C)C)cc2)n1,.,.,.,41,.,.,34
CCOC(=O)C(Cc1ccccc1)NC(=O)CCc1c(C)nc2ncnn2c1C (centres undefined),.,.,.,.,.,.,/
CC(/C=C1\SC(=S)N(NC(=O)c2cccc(O)c2)C1=O)=C\c1ccccc1,.,.,.,51,.,.,31
CCOc1ccc(C(C)=O)cc1N1C(=O)C2C3C=CC(O3)C2C1=O (centres undefined),.,.,.,55,.,.,.
COc1ccc(NC(=O)C2CCN(c3nc(C)cc(C)n3)CC2)cc1,.,.,/,.,.,.,/
COc1ccc(NC(=O)c2ccc(Br)o2)cc1,.,.,/,.,.,.,/
O=[N+]([O-])c1ccc(N2CCCCCC2)c(S(=O)(=O)N2CCCCC2)c1,.,.,.,47.8,.,.,.
Clc1cc(-c2ccccc2)nc(-c2ccccc2)n1,.,.,.,.,.,.,/
Cn1c(SCc2ccccc2)nnc1-c1ccc(O)cc1,.,.,.,.,.,.,/
CCCCCCC(=O)OCC(=O)c1ccc2c(c1)NC(=O)CO2,.,.,.,40,.,.,.
